Assay results: PubChem BioAssay AID652115 (Broad Institute, 2013)
Out of some 330,000 compounds screened, about 3,800 (1.2%) were called active. Only a selection was taken, and actives are over-represented in it overall. Unmarked numbers belong to inactive results. Cut-off read from the data, not from the text of the source: active = inhibition above about 15%; inconclusive = no clear call, values can overlap the other calls; inactive = below that.

These molecules were tested against NAD-dependent protein deacylase sirtuin-5, mitochondrial (Homo sapiens) (UniProt Q9NXA8) (assay: SIRT5 desuccinylase inhibitors, primary screen, biochemical, fluorescence imaging, single point, set 5 (AID 652115)). Conditions: Purified SirT5, succinyl-peptide AMC, trypsin-coupled fluorescence; at 15 µM; active compounds read high.
NAD-dependent protein deacylase sirtuin-5, mitochondrial (Homo sapiens), sequence (Q9NXA8 whole entry, looked up): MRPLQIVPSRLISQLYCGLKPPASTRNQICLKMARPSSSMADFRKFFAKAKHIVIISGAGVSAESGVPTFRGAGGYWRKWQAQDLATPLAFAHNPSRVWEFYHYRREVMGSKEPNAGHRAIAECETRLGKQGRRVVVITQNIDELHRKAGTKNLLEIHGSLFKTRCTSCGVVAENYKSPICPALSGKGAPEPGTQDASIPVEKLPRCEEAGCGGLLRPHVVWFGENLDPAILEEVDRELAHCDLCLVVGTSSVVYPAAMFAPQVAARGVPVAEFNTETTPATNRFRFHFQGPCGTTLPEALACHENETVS

SMILES | inhibition
COC(OC)c1ccnc(SCc2ccccc2Cl)n1 | 65.6% (active)
CO[C@@H]1CN(C)C(=O)c2cc(NC(=O)CC(F)(F)F)ccc2OC[C@H](C)N(S(=O)(=O)c2cn(C)cn2)C[C@H]1C | 1.11%
Cc1cccnc1NC(=O)Cn1c(=O)oc2ccccc21 | -0.084%
CC(=O)Nc1ccc2c3c(ccc([N+](=O)[O-])c13)CC2 | -1.7%
Cc1cc(/C=N/Nc2ccc([N+](=O)[O-])cn2)c(C)n1-c1cccc(C(=O)O)c1 | 17.7% (active)
CCCNC(=O)N1C[C@H](O)COC[C@H]2O[C@@H](CC(=O)NCc3ccncn3)CC[C@@H]21 | 0.03%
Cc1ccccc1NC(=O)c1cnn(-c2ccccc2)c1NC(=O)c1ccco1 | 3.74%
Cc1c(C(=O)NCCN2CCOCC2)sc2nc(-c3ccc(F)cc3)cn12 | 26.8% (active)
O=C(C[C@@H]1CC[C@@H]2[C@H](COC[C@@H](O)CN2Cc2ccc(F)cc2)O1)NCc1ccncn1 | 2.45%
O=C(NCCCc1ccccc1)C1CCC(=O)N(CCc2ccc(Cl)cc2)C1 (stereo not given) | -3.16%
COc1ccc2c3c(n(C)c2c1)[C@@H](CO)N(CC1CC1)CC31CCN(C(=O)c2ccc3c(c2)OCO3)CC1 | 3.18%
CCc1nnc(NS(=O)(=O)c2ccc(NC(=O)c3cccc(OC(F)(F)C(F)F)c3)cc2)s1 | -3.94%
O=C([C@@H]1[C@@H](CO)[C@@H]2Cn3c(ccc(-c4ccccc4)c3=O)[C@H]1N2CCC(F)(F)F)N1CCCCC1 | -29.7%
O=C(C[C@H]1CC[C@H]2[C@@H](COC[C@@H](O)CN2C(=O)c2ccc3c(c2)OCO3)O1)NC1Cc2ccccc2C1 | -1.48%
CCCNC(=O)N1[C@@H]2c3ccc(-c4ccccc4OC)c(=O)n3C[C@H]1[C@H](CO)[C@H]2C(=O)N(C)C | -22.3%
O=C(CN1CCOCC1)N1CCCCN2[C@H](CO)[C@H](c3ccc(-c4ccccc4)cc3)[C@@H]2C1 | -2.91%
Cc1noc(C)c1S(=O)(=O)N(C)C[C@@H]1Oc2ccc(NC(=O)C3CC3)cc2CC(=O)N([C@@H](C)CO)C[C@@H]1C | 1.59%
COCC(=O)N(C)C[C@H]1Oc2cc(C#CC(C)C)ccc2S(=O)(=O)N([C@H](C)CO)C[C@@H]1C | 3.27%
O=C(NCC[C@@H]1CC[C@H](NC(=O)C2CC2)[C@H](CO)O1)c1cnccn1 | 1.79%
CCNC(=O)C[C@@H]1CC[C@@H]2[C@H](COc3ccc(NC(=O)Nc4cccc(C)c4)cc3C(=O)N2C)O1 | -1.08%
